Pf Dd2 growth: P. falciparum Dd2 growth inhibitors, primary screen, SYBR Green fluorescence, single dose replicates; 72 h; stronger effect = lower value; activity change, % at 10 µM; 94,000 tested, 2.3% active; AID 1159554, 2015; in the data active = activity change below about -80%
Tcruzi prolif: T. cruzi intracellular proliferation inhibitors, primary screen, cell-based, beta-gal Tulahuen parasites, NIH3T3 host, luminescence; T. cruzi beta-gal in NIH3T3, GalScreen luminescence, 90 h; inhibition, % at 8.34 µM; 77,000 tested, 5.9% active; AID 624255, 2012;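 active = mean inhibition above about 93%, with at least 55% of replicates each passing it, limit read from the data, passing the limit was not always enough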
C diff growth: C. difficile growth inhibitors, primary screen, HTS; Clostridium difficile clinical isolate growth, OD600, 24 h; stronger effect = lower value; growth activity, negative = inhibition, % at 16 µg/mL (by protocol); 86,000 tested, 0.25% active;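 active = mean growth activity at or below -80% and every replicate also at or below -80%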;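 note: 0% = DMSO wells and -100% = levofloxacin 16 µg/mL wells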
* hit, by the source's call; u = inconclusive; x = no result given; ! = not active in a repeat. Shown are actives, neighbours in structure and some others; about 6.7% of the full set was active somewhere.

SMILES	Pf Dd2 growth	Tcruzi prolif	C diff growth
CN(C)CC(=O)N1[C@H](C#N)[C@@H](c2ccc(C#CC3CC3)cc2)[C@H]1CO	23	16	7
O=C(C[C@H]1CC[C@H]2[C@@H](COC[C@@H](O)CN2C(=O)Nc2ccc(Cl)c(Cl)c2)O1)NC1CCC1	x	-98	-99*!
C[C@@H]1CCCCO[C@@H](CN(C)CC2CCCCC2)[C@@H](C)CN([C@@H](C)CO)C(=O)c2cc(NC(=O)Nc3ccc4c(c3)OCO4)ccc2O1	-66	92	-3
CCCNC(=O)C[C@@H]1CC[C@H]2[C@@H](COC[C@@H](O)CN2C(=O)Nc2ccc(Cl)c(Cl)c2)O1	-8	-17	-103*!
C[C@@H]1CN([C@@H](C)CO)C(=O)c2c(c3ccccc3n2C)-c2ccccc2CO[C@H]1CN(C)C(=O)c1cc(Cl)cc(Cl)c1	-83*	x	-3
COc1ccccc1C#Cc1ccc([C@H]2[C@@H](CO)N(C(=O)C3CCCCC3)[C@H]2C#N)cc1	-91*	83	-3
C[C@@H]1CN([C@H](C)CO)C(=O)c2cc(C#Cc3ccccc3)cnc2O[C@H]1CN(C)C(=O)c1ccccc1F	-60	x	40
C[C@@H]1CN([C@@H](C)CO)C(=O)c2cc(NC(=O)Nc3cccc4ccccc34)ccc2O[C@@H](C)CCCCO[C@@H]1CN(C)C	-87*	-8	2
C[C@@H]1CCCCO[C@@H](CN(C)CC2CCCCC2)[C@@H](C)CN([C@H](C)CO)C(=O)c2cc(NC(=O)CCC(F)(F)F)ccc2O1	8	13	5
C[C@H]1CN([C@@H](C)CO)C(=O)c2c(c3ccccc3n2C)-c2ccccc2CO[C@@H]1CN(C)Cc1ccc(C(F)(F)F)cc1	-58	x	37
COc1ccc(C#Cc2ccc([C@H]3[C@H](CO)N4CCCCN(C(=O)Nc5ccccc5)C[C@@H]34)cc2)cc1	-52	72	2
C[C@@H]1CCCCO[C@H](CN(C)C(=O)Nc2cccc3ccccc23)[C@H](C)CN([C@H](C)CO)C(=O)c2cc(NC(=O)Cc3ccccc3)ccc2O1	-84*	x	-2
C[C@H](CO)N1C[C@H](C)[C@@H](CN(C)Cc2ccc(Oc3ccccc3)cc2)Oc2ccc(NC(=O)Cc3cn(C)c4ccccc34)cc2C1=O	-84*	62	11
Cc1ccc(S(=O)(=O)Nc2ccc3c(c2)C(=O)N([C@H](C)CO)C[C@@H](C)[C@@H](CN(C)Cc2ccccc2)OCCCC[C@@H](C)O3)cc1	-83*	101	1
CN1C(=O)c2cc(NC(=O)c3ccccc3)ccc2OC[C@@H]2O[C@@H](CC(=O)NCC3CC3)CC[C@@H]21	-6	-14	9
CC(C)(C)OC(=O)COc1cccc(C(=O)CCN2CCOCC2)c1	x	x	-15
C[C@H]1CN([C@@H](C)CO)C(=O)Cc2cc(NC(=O)Nc3cccc4ccccc34)ccc2O[C@H]1CN(C)C	7	x	-1
C[C@@H]1CCCCO[C@@H](CN(C)C(=O)Nc2ccc(C(F)(F)F)cc2)[C@@H](C)CN([C@H](C)CO)C(=O)c2cc(NC(=O)c3ccccc3)ccc2O1	-73	71	-1
C[C@@H]1CN([C@H](C)CO)C(=O)c2ccccc2-c2ccccc2CO[C@@H]1CN(C)Cc1ccncc1	17	73	2
C[C@@H]1CCCCO[C@H](CN(C)C(=O)NC2CCCCC2)[C@H](C)CN([C@H](C)CO)C(=O)c2cc(NC(=O)Nc3cccc4ccccc34)ccc2O1	-76	85	-6
C[C@@H]1CCCCO[C@H](CN(C)C(=O)Cc2ccccc2)[C@@H](C)CN([C@H](C)CO)C(=O)c2cc(NS(=O)(=O)c3ccc(Cl)cc3)ccc2O1	-17	32	-2
Cc1ccc(S(=O)(=O)Nc2ccc3c(c2)C(=O)N([C@@H](C)CO)C[C@H](C)[C@@H](CN(C)C(=O)Nc2cccc4ccccc24)OCCCC[C@@H](C)O3)cc1	-85*	95	-7
N#C[C@@H]1[C@H](c2ccc(C3=CCCC3)cc2)[C@H](CO)N1C(=O)C1CC1	5	95	-7
C[C@@H]1CCCCO[C@H](CN(C)S(=O)(=O)c2ccc(F)cc2)[C@@H](C)CN([C@@H](C)CO)C(=O)c2cc(NC(=O)Nc3ccc(C(F)(F)F)cc3)ccc2O1	-85*	86	x
C[C@@H]1CN([C@@H](C)CO)S(=O)(=O)c2ccc(-c3ccccc3)cc2O[C@H]1CN(C)C	-1	x	0
SMILES	Pf Dd2 growth	Tcruzi prolif	C diff growth
Cc1noc(C)c1NC(=O)Nc1cccc2c1O[C@H](CN(C)S(=O)(=O)c1ccc(Cl)cc1)[C@H](C)CN([C@H](C)CO)C2=O	-62	23	-9
OC[C@@H]1[C@@H](c2ccc(-c3cccnc3)cc2)[C@@H]2CN(CC3CCOCC3)CCCCN12	-55	-47	-1
C[C@@H]1CN([C@@H](C)CO)C(=O)Cc2cc(NC(=O)c3ccncc3)ccc2O[C@@H]1CN(C)Cc1ccc(C(=O)O)cc1	14	x	-4
C[C@H]1CN([C@@H](C)CO)C(=O)Cc2cc(NC(=O)C3CC3)ccc2O[C@H]1CN(C)Cc1ccc(C(F)(F)F)cc1	-80*	37	8
C[C@H]1CCCCO[C@@H](CN(C)CC2CCCCC2)[C@@H](C)CN([C@@H](C)CO)C(=O)c2cc(NC(=O)Nc3ccc(C(F)(F)F)cc3)ccc2O1	-82*	86	-68
CC(=O)N(C)C[C@H]1Oc2cc(C#Cc3ccncc3)ccc2S(=O)(=O)N([C@H](C)CO)C[C@@H]1C	-17	-26	13
C[C@H]1CN([C@@H](C)CO)C(=O)c2cc(-c3ccc(F)cc3)cnc2O[C@H]1CN(C)C(=O)c1ccccc1F	-31	35	-1
CS(=O)(=O)N1CCCCN2[C@@H](CO)[C@@H](c3ccc(-c4cccc(C#N)c4)cc3)[C@@H]2C1	40	-8	-6
CN1[C@@H]2Cn3c(ccc(-c4ccccc4)c3=O)[C@H]1[C@@H](C(=O)NCC1CC1)[C@@H]2CO	1	42	2
CC(C)CC#Cc1ccc2c(c1)O[C@@H](CN(C)C(=O)c1ccccn1)[C@@H](C)CN([C@@H](C)CO)S2(=O)=O	-29	52	-1
O=C(c1ccccc1)N1CC[C@@H]2[C@@H](CO)Nc3ccc(-c4ccc(F)cc4)cc3[C@@H]21	u	69	-2
O=C(C[C@@H]1C[C@@H]2c3cc(NS(=O)(=O)c4ccc(F)cc4)ccc3O[C@@H]2[C@H](CO)O1)NCc1ccccc1	-7	-14	x
COCC(=O)Nc1ccc2c(c1)[C@@H]1C[C@H](CC(=O)NCC(F)(F)F)O[C@H](CO)[C@@H]1O2	6	x	-1
COc1ccc2c3c(n(C)c2c1)[C@@H](CO)N(C(=O)Nc1ccc(F)cc1)CC31CCN(C(=O)c2ccccc2F)CC1	-85*	x	-13
Cc1cccc(CN(C)C[C@@H]2OCc3cn(nn3)CCCC(=O)N([C@H](C)CO)C[C@H]2C)c1	3	-3	x
Cc1noc(C)c1S(=O)(=O)N(C)C[C@@H]1OCCCC[C@@H](C)Oc2ccc(NC(=O)Nc3ccccc3)cc2C(=O)N([C@@H](C)CO)C[C@H]1C	-24	x	5
C[C@H]1CN([C@@H](C)CO)C(=O)c2cc(C#Cc3cccnc3)cnc2O[C@@H]1CN(C)Cc1ccccc1	-57	91	x
CO[C@H]1CN(C)C(=O)c2cc(NS(=O)(=O)c3cn(C)cn3)ccc2OC[C@H](C)N(C)C[C@@H]1C	30	-8	10

High-throughput results: PubChem BioAssay, Broad Institute
